Our source for the outcome and AC50 values is PubChem BioAssay (EPA / NIEHS).

Active and inactive are the calls of the source. Rule for the calls: active = hit-call score of the fitted dose curve at least 0.9, where 1 is the maximum; inactive = score below 0.9.

Assay [1] is described as follows: ATG_CRE_CIS: Attagene CIS-FACTORIAL HepG2 Assay for human cAMP Responsive Element (CRE) binding protein 3 (AID 2282926). The following applies: HepG2 CRE cis-reporter, Attagene multiplexed mRNA; actives raise or lower the signal. In short, it runs like this:
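Induced reporter mRNA from a CRE cis element, measured in HepG2 among many multiplexed units at 24 h. Detection used RT-PCR plus capillary electrophoresis of fluorescent fragments; DMSO served as negative control.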

Assay [2] addresses CCAAT/enhancer-binding protein beta (Homo sapiens) (UniProt P17676). As to the kind of experiment: ATG_C_EBP_CIS: Attagene CIS-FACTORIAL HepG2 Assay for human CCAAT/Enhancer Binding Protein (C/EBP) beta (AID 2282927). The following applies: HepG2 Attagene cis-factorial transcription factor reporter; actives raise or lower the signal. In short, it runs like this:
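Changes in reporter mRNA, rather than exogenous chimeric receptor activity, reflect native C/EBP signalling in transfected HepG2 cells dosed for 24 h; transcripts are detected by RT-PCR and capillary electrophoresis.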

A short description of assay [3]: ATG_CMV_CIS: Attagene CIS-FACTORIAL HepG2 Assay for human CMV (Internal Marker) (AID 2282928).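 Note: endpoint acts as a background internal control marker rather than a target.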 The note with it: HepG2 CMV promoter reporter, transcription factor profiling; actives raise or lower the signal. In outline: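 Readout: fluorescent reporter cDNA fragments separated by capillary electrophoresis after RT-PCR and HpaI cut. Cells: HepG2 carrying transfected cis-promoter reporter constructs, dosed 24 h. Endpoint serves as background internal-marker control, fit bidirectionally versus DMSO.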

A short description of assay [4]: ATG_DR4_LXR_CIS: Attagene CIS-FACTORIAL HepG2 Assay for human Liver X Receptor (LXR), DR4 submotif (AID 2282929). The note with it: HepG2 Attagene DR4 cis-reporter, mRNA transcription; actives raise or lower the signal. In outline:
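Cells were transfected with multiple reporter transcription units, exposed to chemicals for 24 hours, then lysed for RNA. Reporter mRNA induction was measured by RT-PCR with capillary electrophoresis detection and fitted in both directions relative to DMSO.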

Assay [5] concerns the target Aryl hydrocarbon receptor (Homo sapiens) (UniProt P35869). Kind of assay: ATG_Ahr_CIS: Attagene CIS-FACTORIAL HepG2 Assay for human Aryl Hydrocarbon Receptor (Ahr) (AID 2282930). The following applies: HepG2 AhR cis-factorial reporter transcription; actives raise or lower the signal. In short, it runs like this:
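HepG2, transient MRTU (cis) transfection, 24 h exposure. RNA → cDNA → PCR → 6-FAM primer extension → HpaI 2 h 37 C → CE. Fit: bidirectional, DMSO baseline.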

The nature of assay [6]: ATG_AP_1_CIS: Attagene CIS-FACTORIAL HepG2 Assay for human Activator Protein 1 (AP-1) (AID 2282931). The note with it: HepG2 Attagene cis-factorial AP-1 reporter mRNA; actives raise or lower the signal. In short, it runs like this:
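Endogenous transcription-factor activity in human HepG2 liver cells is read through a cis-promoter reporter transcript, sampled 24 h after dosing. Detection uses RT-PCR with capillary electrophoresis; values come from bidirectional fitting relative to DMSO.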

Assay [7] is described as follows: ATG_AP_2_CIS: Attagene CIS-FACTORIAL HepG2 Assay for human Activator Protein 2 (AP-2) (AID 2282932). The following applies: HepG2 AP-2 cis-reporter, Attagene transcription factor profiling; actives raise or lower the signal. In short, it runs like this:
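Transiently transfected HepG2 cells are exposed to chemical for 24 h. Reporter transcripts are then measured as fluorescence following RT-PCR and capillary separation, and gain- or loss-of-signal is fitted relative to DMSO.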

In assay [8] the target is Retinoic acid receptor alpha (Homo sapiens) (UniProt P10276). As to the kind of experiment: ATG_DR5_RAR_CIS: Attagene CIS-FACTORIAL HepG2 Assay for human Retinoic Acid Receptor Alpha (RARE), DR5 submotif (AID 2282934). The note with it: HepG2 Attagene cis-factorial RARE DR5 reporter, mRNA; actives raise or lower the signal. In outline: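 HepG2, transient cis-reporter transfection, 24 h exposure. mRNA readout: RT-PCR, FAM label, HpaI cut, capillary electrophoresis. DMSO baseline, gain/loss fitting.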
Sequence of Retinoic acid receptor alpha (Homo sapiens) (P10276 whole entry, looked up): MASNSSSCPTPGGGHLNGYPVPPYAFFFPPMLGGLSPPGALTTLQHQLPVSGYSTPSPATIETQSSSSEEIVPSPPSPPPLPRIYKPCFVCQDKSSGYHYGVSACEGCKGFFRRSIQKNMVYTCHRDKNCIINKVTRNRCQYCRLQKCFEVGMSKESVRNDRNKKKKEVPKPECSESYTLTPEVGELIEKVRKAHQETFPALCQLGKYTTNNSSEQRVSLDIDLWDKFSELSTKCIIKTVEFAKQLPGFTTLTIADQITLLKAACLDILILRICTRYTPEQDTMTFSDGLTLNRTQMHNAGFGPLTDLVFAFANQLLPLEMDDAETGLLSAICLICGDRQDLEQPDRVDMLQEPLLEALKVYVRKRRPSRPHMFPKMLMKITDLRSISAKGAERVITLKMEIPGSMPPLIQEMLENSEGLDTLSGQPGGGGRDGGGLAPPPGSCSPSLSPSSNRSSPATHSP

The target of assay [9] is Transcription factor E2F1 (Homo sapiens) (UniProt Q01094). As to the kind of experiment: ATG_E2F_CIS: Attagene CIS-FACTORIAL HepG2 Assay for human E2F Transcription Factor 1 (AID 2282935). The following applies: HepG2 Attagene cis-reporter, E2F reporter RNA transcripts; actives raise or lower the signal. In short, it runs like this: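 Fluorescent RT-PCR products, digested with HpaI for 2 h at 37 C, are separated by capillary electrophoresis. Source RNA comes from transfected HepG2 cultures treated for 24 h.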
Sequence of Transcription factor E2F1 (Homo sapiens) (Q01094 whole entry, looked up): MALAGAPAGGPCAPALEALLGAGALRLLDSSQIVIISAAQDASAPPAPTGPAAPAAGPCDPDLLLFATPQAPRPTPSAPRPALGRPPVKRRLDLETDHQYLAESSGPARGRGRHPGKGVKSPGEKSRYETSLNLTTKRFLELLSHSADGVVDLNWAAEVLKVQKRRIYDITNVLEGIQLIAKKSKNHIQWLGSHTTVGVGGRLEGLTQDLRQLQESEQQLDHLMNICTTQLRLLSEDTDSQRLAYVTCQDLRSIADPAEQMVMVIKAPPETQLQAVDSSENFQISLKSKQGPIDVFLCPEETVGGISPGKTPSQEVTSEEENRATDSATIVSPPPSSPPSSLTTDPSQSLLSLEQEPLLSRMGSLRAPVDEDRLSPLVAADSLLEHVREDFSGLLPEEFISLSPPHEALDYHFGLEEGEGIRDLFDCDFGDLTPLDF

Assay [10] is described as follows: ATG_E_Box_CIS: Attagene CIS-FACTORIAL HepG2 Assay for human Enhancer Box (E-box) (AID 2282936). The following applies: HepG2 E-box cis-reporter transcription, actives raise or lower the signal. In short, it runs like this: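 Fluorescent reporter fragments separated by capillary electrophoresis gave the signal; mRNA came from HepG2 cells transfected with cis-element reporters and treated 24 h. Curves fitted bidirectionally relative to DMSO controls.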

The nature of assay [11]: ATG_M_61_CIS: Attagene CIS-FACTORIAL HepG2 Assay for M61 Transcription Factor (Internal Marker) (AID 2282937). The note with it: HepG2 Attagene CIS-FACTORIAL M61 internal marker reporter; actives raise or lower the signal. In outline: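 Cells were transfected with reporter units under cis-regulatory promoters, treated with chemicals for 24 h, then lysed for RNA. Reporter transcripts were quantified by RT-PCR and capillary electrophoresis, and activity was fitted bidirectionally against DMSO.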

The nature of assay [12]: ATG_EGR_CIS: Attagene CIS-FACTORIAL HepG2 Assay for human Early Growth Response 1 (EGR1) (AID 2282938). The note with it: HepG2 Attagene CIS-FACTORIAL EGR reporter mRNA; actives raise or lower the signal. In outline:
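Endogenous TF activity in HepG2 liver cells was gauged through cis-promoter reporter constructs transiently transfected. After 24 h dosing, reporter mRNA was quantified by RT-PCR and capillary electrophoresis, and curves fitted in both directions versus DMSO.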

The nature of assay [13]: ATG_M_19_CIS: Attagene CIS-FACTORIAL HepG2 Assay for M19 Transcription Factor (Internal Marker) (AID 2282939). The following applies: HepG2 Attagene CIS-FACTORIAL M19 internal marker reporter; actives raise or lower the signal. In short, it runs like this: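 Chemical-treated HepG2 (24 h) with MRTU constructs; reporter transcripts detected by fluorescent RT-PCR fragment analysis on capillary electrophoresis. Internal background marker, DMSO as baseline.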

A short description of assay [14]: ATG_ERE_CIS: Attagene CIS-FACTORIAL HepG2 Assay for Estrogen Response Element (ERE) (AID 2282940). The following applies: HepG2 ERE cis-reporter, Attagene RNA transcript; actives raise or lower the signal. In outline:
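Human liver cells (HepG2) bearing transiently transfected, promoter-regulated reporter units were exposed 24 h. Reporter mRNA induction was detected by capillary electrophoresis of labelled RT-PCR products and fitted bidirectionally to DMSO.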

Assay [15] is described as follows: ATG_Ets_CIS: Attagene CIS-FACTORIAL HepG2 Assay for human Erythroblast Transformation Specific (ETS) (AID 2282941). The following applies: HepG2 ETS cis-reporter transcription, actives raise or lower the signal. In short, it runs like this:
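RT-PCR/capillary electrophoresis fluorescence read-out of reporter mRNA; HepG2 transient multi-reporter transfection; 24 h compound exposure; gain or loss of signal fitted bidirectionally relative to DMSO.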

The nature of assay [16]: ATG_FoxO_CIS: Attagene CIS-FACTORIAL HepG2 Assay for human Forkhead box O (FoxO) (AID 2282943). The following applies: HepG2 Attagene cis-reporter, FoxO element, mRNA; actives raise or lower the signal. In outline: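 Human hepatoma HepG2 cells carry transiently introduced reporter transcription units controlled by cis promoter elements. Chemical treatment lasted 24 h, and mRNA signal was compared with DMSO.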

Assay [17] in a line: ATG_GATA_CIS: Attagene CIS-FACTORIAL HepG2 Assay for human GATA Binding Protein (AID 2282944). The note with it: HepG2 GATA cis-element reporter, Attagene multiplex mRNA; actives raise or lower the signal. In outline: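 Transfected cis-reporter HepG2 cells were treated with chemicals for 24 hours. Total RNA was then converted to cDNA, amplified with reporter-specific primers and analysed by fluorescent capillary electrophoresis, using DMSO-treated wells as baseline.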

Assay [18] can be described thus: ATG_GLI_CIS: Attagene CIS-FACTORIAL HepG2 Assay for human Zinc Finger Protein GLI1 (AID 2282945). The following applies: HepG2, Attagene cis-factorial reporter mRNA, GLI element; actives raise or lower the signal. In outline: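 Bidirectional curve fits relative to DMSO, using reporter mRNA levels from RT-PCR plus capillary electrophoresis. Cells were HepG2 transiently carrying cis-regulated reporter constructs, harvested 24 h after dosing.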

Assay [19] deals with Hepatocyte nuclear factor 3-beta (Homo sapiens) (UniProt Q9Y261). As to the kind of experiment: ATG_FoxA2_CIS: Attagene CIS-FACTORIAL HepG2 Assay for human Forkhead box A2 (FOXA2) (AID 2282942). The following applies: HepG2 cis-reporter transcription factor activity, 24 h; actives raise or lower the signal. In short, it runs like this:
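Endogenous transcription factor activity was read in HepG2 cells carrying transiently transfected cis-promoter reporter units. After 24 h dosing, reporter mRNA was quantified by RT-PCR and capillary electrophoresis, and values fitted bidirectionally versus DMSO.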

Assay [20] in a line: ATG_BRE_CIS: Attagene CIS-FACTORIAL HepG2 Assay for human Bone Morphogenetic Protein (BMP) Response Element (BRE) (AID 2282933). The following applies: HepG2 BMP response element reporter, Attagene transcription factor profiling; actives raise or lower the signal. In outline: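 A HepG2 multiplex reporter system measured inducible reporter mRNA 24 h post-dosing. Detection: RT-PCR, 6-FAM primer extension, HpaI digestion, capillary electrophoresis. Activity fitted bidirectionally relative to DMSO.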

Sequence of Aryl hydrocarbon receptor (Homo sapiens) (P35869 whole entry, looked up): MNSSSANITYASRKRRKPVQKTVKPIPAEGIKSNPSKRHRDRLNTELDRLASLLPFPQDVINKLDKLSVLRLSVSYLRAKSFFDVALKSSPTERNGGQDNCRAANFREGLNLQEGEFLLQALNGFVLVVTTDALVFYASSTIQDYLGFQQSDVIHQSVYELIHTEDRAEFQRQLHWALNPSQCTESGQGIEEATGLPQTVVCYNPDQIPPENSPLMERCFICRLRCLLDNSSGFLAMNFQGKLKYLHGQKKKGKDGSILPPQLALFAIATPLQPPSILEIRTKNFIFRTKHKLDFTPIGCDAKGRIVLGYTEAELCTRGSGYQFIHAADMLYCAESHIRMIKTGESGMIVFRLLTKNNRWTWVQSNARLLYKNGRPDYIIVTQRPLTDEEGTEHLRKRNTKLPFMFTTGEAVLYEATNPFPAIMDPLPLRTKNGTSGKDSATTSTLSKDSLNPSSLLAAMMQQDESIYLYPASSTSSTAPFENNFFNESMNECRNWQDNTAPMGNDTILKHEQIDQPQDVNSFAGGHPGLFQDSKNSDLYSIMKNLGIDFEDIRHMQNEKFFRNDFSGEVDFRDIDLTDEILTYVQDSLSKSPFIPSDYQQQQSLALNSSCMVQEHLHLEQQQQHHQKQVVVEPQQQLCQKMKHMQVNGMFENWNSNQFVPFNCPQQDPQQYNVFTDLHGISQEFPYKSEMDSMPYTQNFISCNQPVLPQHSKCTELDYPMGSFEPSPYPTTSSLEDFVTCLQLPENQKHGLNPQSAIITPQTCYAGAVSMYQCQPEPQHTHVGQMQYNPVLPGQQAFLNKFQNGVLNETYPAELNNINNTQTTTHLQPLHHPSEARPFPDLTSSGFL
Sequence of Hepatocyte nuclear factor 3-beta (Homo sapiens) (Q9Y261 whole entry, looked up): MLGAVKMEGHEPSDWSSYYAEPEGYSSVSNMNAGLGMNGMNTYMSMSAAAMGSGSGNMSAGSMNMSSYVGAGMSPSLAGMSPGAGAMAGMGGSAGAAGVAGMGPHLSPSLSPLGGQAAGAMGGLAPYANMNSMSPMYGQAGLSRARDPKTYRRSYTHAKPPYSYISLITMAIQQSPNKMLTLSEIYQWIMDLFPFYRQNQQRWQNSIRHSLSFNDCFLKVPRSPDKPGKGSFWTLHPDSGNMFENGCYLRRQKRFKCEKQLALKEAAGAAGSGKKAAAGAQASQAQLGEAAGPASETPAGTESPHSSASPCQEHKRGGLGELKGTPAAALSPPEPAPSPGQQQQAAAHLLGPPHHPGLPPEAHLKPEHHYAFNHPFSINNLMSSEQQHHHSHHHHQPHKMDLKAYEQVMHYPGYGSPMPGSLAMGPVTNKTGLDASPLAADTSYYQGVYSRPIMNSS
Sequence of CCAAT/enhancer-binding protein beta (Homo sapiens) (P17676 whole entry, looked up): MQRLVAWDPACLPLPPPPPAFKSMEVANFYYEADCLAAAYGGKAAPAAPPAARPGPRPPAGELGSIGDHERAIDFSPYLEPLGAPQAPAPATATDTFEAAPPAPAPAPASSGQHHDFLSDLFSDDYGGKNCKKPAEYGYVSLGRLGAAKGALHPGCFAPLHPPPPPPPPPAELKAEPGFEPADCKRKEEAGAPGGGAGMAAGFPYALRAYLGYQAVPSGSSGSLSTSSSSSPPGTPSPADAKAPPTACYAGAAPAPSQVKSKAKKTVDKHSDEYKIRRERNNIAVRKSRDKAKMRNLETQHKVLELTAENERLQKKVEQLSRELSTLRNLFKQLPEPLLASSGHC

On to `O=C1CCCCCCCCCCC(=O)OCCO1`, for which the outcome in [1], in assay [2], in assay [3], in assay [4], in assay [5] and in assay [6] was inactive. For the same compound, the outcome in assay [7], in assay [8], in [9], in assay [10], in [11] and in assay [12] was inactive. Moreover, the call in [13], in [14], in assay [15], in [16], in [17] and in assay [18] was inactive.

As for `O=c1cc[nH]c(=S)[nH]1`, the result in assay [1], in assay [2], in assay [3], in assay [4], in [5] and in [6] was inactive. In addition, the compound was called inactive in [7], in assay [8], in [9], in assay [10], in [11] and in assay [12]. The outcome in assay [13], in assay [14], in [15], in assay [19], in assay [16] and in [17] was inactive. The compound was classed as inactive in assay [18].

`CC/C=C\CCOC(=O)CCCCC`: the outcome in assay [1], in assay [2], in [3], in assay [4], in assay [5] and in assay [6] was inactive. In addition, the compound was classed as inactive in assay [7], in assay [8], in assay [9], in assay [10], in assay [11] and in assay [12]. Further, the outcome in assay [13], in [14], in [15], in assay [19], in assay [17] and in [18] was inactive.

`CC/C=C\C/C=C\C/C=C\CCCCCCCC(=O)O`: the half-maximal activity concentration (AC50) – broadly, the concentration at which the activity in the assay is half-maximal – was 173 µM (active) in assay [1]; 153 µM (active) in assay [4]; 161 µM (active) in [6]; 100 µM (active) in assay [10]; 103 µM (active) in assay [12]. Besides, the outcome in assay [2], in [3], in assay [5], in assay [7], in assay [20] and in assay [9] was inactive. Further, the compound was called inactive in assay [11], in assay [13], in [14], in assay [15], in assay [19] and in assay [16]. Further, the compound was called inactive in assay [17] and in assay [18].

`O=[N+]([O-])c1ccc(CO)cc1`: the call in assay [1], in assay [2], in [3], in assay [4], in assay [5] and in [6] was inactive. Also, the call in [7], in assay [20], in assay [9], in assay [10], in assay [11] and in [12] was inactive. Also, the call in assay [13], in assay [14], in [15], in assay [19], in assay [16] and in assay [17] was inactive. For the same compound, the compound was called inactive in [18].

Regarding `O=[N+]([O-])C1(Br)COCOC1`, the half-maximal activity concentration (AC50) was 53.6 µM (active) in assay [1], 33.4 µM (active) in [20] and 61 µM (active) in assay [10]. Besides, the result in assay [2], in [3], in assay [4], in assay [5], in assay [6] and in assay [7] was inactive. In addition, the result in [9], in assay [11], in [12], in assay [13], in assay [14] and in assay [15] was inactive. In addition, the call in [19], in assay [16], in assay [17] and in assay [18] was inactive.

In the case of `CCN(CCO)c1cccc(C)c1`, the compound was classed as inactive in [1], in assay [2], in [3], in [4], in assay [6] and in assay [7]. Further, the outcome in assay [8], in assay [9], in [10], in assay [11], in [12] and in assay [13] was inactive. In addition, the result in assay [14], in assay [15], in assay [19], in [16], in assay [17] and in assay [18] was inactive. The half-maximal activity concentration (AC50) in assay [5] is 55 µM (active).
